Results filed as inconclusive are left out. Activity calls are given as the source filed them. The call rests on the fitted dose curve; in most records, active means well fitted curve in the direction sought with a large enough effect; inconclusive means small, poorly fitted or top-dose-only effect, or another doubt; inactive means no such curve, though single readings can be large; an effect the other way counts as inactive or inconclusive.
Columns and labels:
HACAT = test: qHTS assay to identify novel small-molecules to repurpose for Merkel cell carcinoma treatment (AID 1296009); conditions: MCC and control cell lines, CellTiter-Glo viability, 72 h; at 44.8 µM (top of the series) unless noted; further: nearly all actives have a fitted effect of over 60% in size
Method in brief: (§1)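 Dose-response viability screen; 72 hr exposure at 37 degree celsius; CellTiter-Glo added, 10 min room temperature, luminescence read; RLUs scaled between no-cell and DMSO wells.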

MCC-13 = test: as above; conditions: MCC and control cell lines, CellTiter-Glo viability, 72 h; series mostly up to 46 µM
Method in brief: as §1

MKL-1 = test: as above; conditions: MCC and control cell lines, CellTiter-Glo viability, 72 h; series mostly up to 46 µM
Method in brief: as §1

MKL-2 = test: as above; conditions: MCC and control cell lines, CellTiter-Glo viability, 72 h; series mostly up to 46 µM
Method in brief: as §1

UISO = test: as above; conditions: MCC and control cell lines, CellTiter-Glo viability, 72 h; series mostly up to 46 µM
Method in brief: as §1

WaGa = test: as above; conditions: MCC and control cell lines, CellTiter-Glo viability, 72 h; series mostly up to 46 µM
Method in brief: as §1

C33A = test: Primary qHTS to identify gynecologic anti-cancer compounds using libraries of approved drugs and bioactive compounds (AID 1345084); conditions: Gynecologic cancer cell panel viability, ATPlite luminescence, 48 h; series mostly up to 57.5 µM; further: nearly all actives have a fitted effect of over 55% in size
Method in brief: (§2)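 Five-point cytotoxicity, 48 h drug exposure at 37 C, 5% CO2, on cells seeded 16 h beforehand. ATP content read by ATPlite luminescence.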

CAOV3 = test: as above; conditions: Gynecologic cancer cell panel viability, ATPlite luminescence, 48 h; series mostly up to 57.5 µM
Method in brief: as §2

CASKI = test: as above; conditions: Gynecologic cancer cell panel viability, ATPlite luminescence, 48 h; series mostly up to 57.5 µM
Method in brief: as §2

Es-2 = test: as above; conditions: Gynecologic cancer cell panel viability, ATPlite luminescence, 48 h; series mostly up to 57.5 µM
Method in brief: as §2

HeLa = test: as above; conditions: Gynecologic cancer cell panel viability, ATPlite luminescence, 48 h; series mostly up to 57.5 µM
Method in brief: as §2

Hek293T [1] = test: as above; conditions: Gynecologic cancer cell panel viability, ATPlite luminescence, 48 h, control line for the selectivity index; series mostly up to 57.5 µM
Method in brief: as §2

JEG-3 = test: as above; conditions: Gynecologic cancer cell panel viability, ATPlite luminescence, 48 h; series mostly up to 57.5 µM
Method in brief: as §2

OV90 = test: as above; conditions: Gynecologic cancer cell panel viability, ATPlite luminescence, 48 h; series mostly up to 57.5 µM
Method in brief: as §2

PA-1 = test: as above; conditions: Gynecologic cancer cell panel viability, ATPlite luminescence, 48 h; series mostly up to 57.5 µM
Method in brief: as §2

SKOV3 = test: as above; conditions: Gynecologic cancer cell panel viability, ATPlite luminescence, 48 h; series mostly up to 57.5 µM
Method in brief: as §2

Tov-21-G = test: as above; conditions: Gynecologic cancer cell panel viability, ATPlite luminescence, 48 h; series mostly up to 57.5 µM
Method in brief: as §2

MCC-26 = test: qHTS assay to identify novel small-molecules to repurpose for Merkel cell carcinoma treatment (AID 1296009); conditions: MCC and control cell lines, CellTiter-Glo viability, 72 h; series mostly up to 46 µM; further: nearly all actives have a fitted effect of over 60% in size
Method in brief: as §1

HEK293T [2] = test: as above; conditions: MCC and control cell lines, CellTiter-Glo viability, 72 h; at 44.8 µM (top of the series) unless noted
Method in brief: as §1

Measured: Potency

CC(C)[C@@H]1CC[C@@H](C)CC1=O
not listed: MCC-26 | HEK293T [2]
inactive: all other assays above

O=C1C(CCS(=O)c2ccccc2)C(=O)N(c2ccccc2)N1c1ccccc1 (centres undefined)
not listed: MKL-1 | MKL-2 | SKOV3 | HEK293T [2]
inactive: all other assays above

CCc1oc2ccccc2c1C(=O)c1cc(Br)c(O)c(Br)c1
not listed: UISO | WaGa | HeLa | SKOV3 | HEK293T [2]
inactive: all other assays above

O=C1C(O)=C(O)C(=O)C(O)=C1O
not listed: HACAT | HeLa | PA-1
inactive: all other assays above

Cc1cccc(C)c1NC(=O)c1ccccc1C(=O)O
not listed: HACAT | HEK293T [2]
inactive: all other assays above

CC(=O)Oc1ccc(C)cc1
not listed: HACAT | HEK293T [2]
inactive: all other assays above

FC1(F)C(F)(F)C(F)(F)C2(F)C(F)(F)C(F)(F)C(F)(F)C(F)(F)C2(F)C1(F)F (centres undefined)
not listed: HACAT | HEK293T [2]
inactive: all other assays above

NS(=O)(=O)c1ccc(Cl)c(S(N)(=O)=O)c1
not listed: HACAT | CAOV3 | OV90
inactive: all other assays above
